Reference: paper PMC7862700, “An all-to-all approach to the identification of sequence-specific readers for epigenetic DNA modifications on cytosine”

Tests used:
Experiment in all cases: DAPPL (digital affinity profiling via proximity ligation, sequencing); 10 mM Tris-HCl pH 7.5, 50 mM NaCl, 1 mM DTT, 4% glycerol, room temperature, 30 min; GST-TFs on glutathione beads, 16-mer random dsDNA library, 0.1% formaldehyde crosslink after washing; high values mean tight binding
Conditions in all cases: protein: recombinant; tags: N-terminal GST; dsDNA, one strand shown
ERF = molecular target: T1, ERF (Homo sapiens, UniProt P50548 1-548)
T1 sequence: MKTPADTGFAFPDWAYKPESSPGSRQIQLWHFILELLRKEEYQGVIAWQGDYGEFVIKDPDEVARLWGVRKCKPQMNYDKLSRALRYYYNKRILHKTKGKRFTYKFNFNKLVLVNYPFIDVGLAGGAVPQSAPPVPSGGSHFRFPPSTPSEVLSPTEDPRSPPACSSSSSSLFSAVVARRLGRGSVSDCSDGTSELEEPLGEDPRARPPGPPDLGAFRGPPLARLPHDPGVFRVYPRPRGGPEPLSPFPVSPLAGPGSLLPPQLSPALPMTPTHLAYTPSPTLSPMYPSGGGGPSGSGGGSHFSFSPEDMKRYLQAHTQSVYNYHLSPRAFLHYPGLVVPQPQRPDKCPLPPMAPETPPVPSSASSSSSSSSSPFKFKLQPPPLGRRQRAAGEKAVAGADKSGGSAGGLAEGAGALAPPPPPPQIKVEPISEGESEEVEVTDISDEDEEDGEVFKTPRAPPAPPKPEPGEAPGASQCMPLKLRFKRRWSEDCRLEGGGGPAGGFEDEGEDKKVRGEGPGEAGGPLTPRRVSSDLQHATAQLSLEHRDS
Method in brief: (§1)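 Pools were built from human transcription factors expressed in yeast as GST fusions, captured on glutathione beads and DNA-barcoded, along with a tag-only sample. Incubation with 200 nmole of a 16-mer random double-stranded DNA library lasted 30 min at room temperature in Tris/NaCl/DTT/glycerol buffer, and was followed by washing, 0.1% formaldehyde crosslinking, proximity ligation, PCR amplification and Illumina NextSeq500 sequencing. Binding signal is the quotient of each hexamer's read frequency for a factor and its frequency for the tag-only sample.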

ETV3L = molecular target: T2, ETV3L (Homo sapiens, UniProt Q6ZN32 1-361)
T2 sequence: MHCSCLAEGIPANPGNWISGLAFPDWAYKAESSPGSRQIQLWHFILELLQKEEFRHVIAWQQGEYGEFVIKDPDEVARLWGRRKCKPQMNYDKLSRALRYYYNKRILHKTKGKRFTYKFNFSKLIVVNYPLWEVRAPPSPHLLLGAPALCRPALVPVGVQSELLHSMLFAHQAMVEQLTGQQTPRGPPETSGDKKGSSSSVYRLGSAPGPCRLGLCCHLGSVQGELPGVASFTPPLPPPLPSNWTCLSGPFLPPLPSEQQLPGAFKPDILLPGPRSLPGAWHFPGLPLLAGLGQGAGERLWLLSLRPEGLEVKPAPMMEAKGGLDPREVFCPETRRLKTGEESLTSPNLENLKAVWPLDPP
Method in brief: as §1

ETS2 = molecular target: T3, ETS2 (Homo sapiens, UniProt P15036 1-469)
T3 sequence: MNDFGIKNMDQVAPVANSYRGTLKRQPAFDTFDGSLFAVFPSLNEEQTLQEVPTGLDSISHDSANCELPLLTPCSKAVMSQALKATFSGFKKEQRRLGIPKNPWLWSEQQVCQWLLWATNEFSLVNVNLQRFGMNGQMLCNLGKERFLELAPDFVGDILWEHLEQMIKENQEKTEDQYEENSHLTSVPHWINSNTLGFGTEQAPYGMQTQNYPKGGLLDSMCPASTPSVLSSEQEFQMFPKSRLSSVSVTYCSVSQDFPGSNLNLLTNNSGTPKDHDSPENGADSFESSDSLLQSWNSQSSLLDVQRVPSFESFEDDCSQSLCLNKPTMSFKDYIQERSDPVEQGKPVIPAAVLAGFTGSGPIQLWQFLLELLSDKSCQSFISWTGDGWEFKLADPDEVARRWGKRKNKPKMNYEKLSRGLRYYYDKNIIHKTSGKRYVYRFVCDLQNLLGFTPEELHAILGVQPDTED
Method in brief: as §1

SPDEF = molecular target: T4, SPDEF (Homo sapiens, UniProt O95238 1-335)
T4 sequence: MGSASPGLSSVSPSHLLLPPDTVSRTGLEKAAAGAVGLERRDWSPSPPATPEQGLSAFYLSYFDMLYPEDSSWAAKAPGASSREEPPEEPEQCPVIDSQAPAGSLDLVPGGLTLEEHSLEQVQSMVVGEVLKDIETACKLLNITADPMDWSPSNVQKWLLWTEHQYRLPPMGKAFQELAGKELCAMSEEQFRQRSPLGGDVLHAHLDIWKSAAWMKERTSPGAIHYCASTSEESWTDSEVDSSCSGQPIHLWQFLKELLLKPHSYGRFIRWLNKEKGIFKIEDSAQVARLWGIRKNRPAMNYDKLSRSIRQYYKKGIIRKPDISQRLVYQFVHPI
Method in brief: as §1

ETV7 = molecular target: T5, ETV7 (Homo sapiens, UniProt Q9Y603 1-341)
T5 sequence: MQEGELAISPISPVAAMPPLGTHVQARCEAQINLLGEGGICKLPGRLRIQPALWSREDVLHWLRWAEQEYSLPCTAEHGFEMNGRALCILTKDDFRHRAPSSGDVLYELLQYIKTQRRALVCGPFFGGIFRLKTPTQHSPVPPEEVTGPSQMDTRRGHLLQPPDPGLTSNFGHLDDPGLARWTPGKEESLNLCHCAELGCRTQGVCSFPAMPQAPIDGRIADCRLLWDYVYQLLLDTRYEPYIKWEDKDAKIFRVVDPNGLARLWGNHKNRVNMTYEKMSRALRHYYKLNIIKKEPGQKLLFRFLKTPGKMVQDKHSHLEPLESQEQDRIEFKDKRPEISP
Method in brief: as §1

ELF5 = molecular target: T6, ELF5 (Homo sapiens, UniProt Q9UKW6-2 1-255)
T6 sequence: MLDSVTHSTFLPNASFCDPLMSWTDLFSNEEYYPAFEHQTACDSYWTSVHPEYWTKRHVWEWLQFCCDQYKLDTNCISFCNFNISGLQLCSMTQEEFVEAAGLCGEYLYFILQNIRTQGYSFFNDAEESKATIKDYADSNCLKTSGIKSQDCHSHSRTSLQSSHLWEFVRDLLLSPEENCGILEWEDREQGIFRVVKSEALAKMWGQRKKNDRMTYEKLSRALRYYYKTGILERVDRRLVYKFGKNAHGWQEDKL
Method in brief: as §1

ETV3 = molecular target: T7, ETV3 (Homo sapiens, UniProt P41162-2 1-143)
T7 sequence: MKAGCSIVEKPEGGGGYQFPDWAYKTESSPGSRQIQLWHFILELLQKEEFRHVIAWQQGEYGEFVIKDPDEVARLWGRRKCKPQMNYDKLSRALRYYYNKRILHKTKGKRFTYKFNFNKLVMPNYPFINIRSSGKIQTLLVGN
Method in brief: as §1

ETV6 = ETV6 (Homo sapiens, UniProt P41212 1-452)
Method in brief: as §1

ETV6, sequence (P41212 whole entry): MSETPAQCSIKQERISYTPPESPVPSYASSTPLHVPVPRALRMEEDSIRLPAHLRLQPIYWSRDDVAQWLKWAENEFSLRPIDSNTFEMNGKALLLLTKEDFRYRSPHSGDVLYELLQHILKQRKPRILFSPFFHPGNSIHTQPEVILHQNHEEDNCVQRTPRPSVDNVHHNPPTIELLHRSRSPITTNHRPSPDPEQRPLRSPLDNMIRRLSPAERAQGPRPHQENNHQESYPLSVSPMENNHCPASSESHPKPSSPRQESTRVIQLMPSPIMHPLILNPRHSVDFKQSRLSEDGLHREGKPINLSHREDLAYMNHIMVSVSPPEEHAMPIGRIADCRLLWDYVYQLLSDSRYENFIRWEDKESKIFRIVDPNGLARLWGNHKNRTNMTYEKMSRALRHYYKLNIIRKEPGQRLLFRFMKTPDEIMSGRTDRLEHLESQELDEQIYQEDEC

| Sequence | binding signal (ERF) | binding signal (ETV3L) | binding signal (ETS2) | binding signal (SPDEF) | binding signal (ETV7) | binding signal (ELF5) | binding signal (ETV3) | binding signal (ETV6) |
| --- | --- | --- | --- | --- | --- | --- | --- | --- |
| TTAGCG | 1.05 fold enrichment (6-mer frequency, TF over GST control) | 1.06 fold enrichment (6-mer frequency, TF over GST control) | 1.06 fold enrichment (6-mer frequency, TF over GST control) | 1.04 fold enrichment (6-mer frequency, TF over GST control) | 1.11 fold enrichment (6-mer frequency, TF over GST control) | 1.02 fold enrichment (6-mer frequency, TF over GST control) | 1.03 fold enrichment (6-mer frequency, TF over GST control) | 1.04 fold enrichment (6-mer frequency, TF over GST control) |
| GCTGCT | 1.11 fold enrichment (6-mer frequency, TF over GST control) | 1.43 fold enrichment (6-mer frequency, TF over GST control) | 1.43 fold enrichment (6-mer frequency, TF over GST control) | 1.21 fold enrichment (6-mer frequency, TF over GST control) | 1.21 fold enrichment (6-mer frequency, TF over GST control) | 1.23 fold enrichment (6-mer frequency, TF over GST control) | 1.2 fold enrichment (6-mer frequency, TF over GST control) | 1.27 fold enrichment (6-mer frequency, TF over GST control) |
| CTTCTA | 1.5 fold enrichment (6-mer frequency, TF over GST control) | 1.35 fold enrichment (6-mer frequency, TF over GST control) | 1.53 fold enrichment (6-mer frequency, TF over GST control) | 1.3 fold enrichment (6-mer frequency, TF over GST control) | 1.43 fold enrichment (6-mer frequency, TF over GST control) | 1.39 fold enrichment (6-mer frequency, TF over GST control) | 1.2 fold enrichment (6-mer frequency, TF over GST control) | 1.4 fold enrichment (6-mer frequency, TF over GST control) |
| TCCACT | 1.42 fold enrichment (6-mer frequency, TF over GST control) | 1.49 fold enrichment (6-mer frequency, TF over GST control) | 1.45 fold enrichment (6-mer frequency, TF over GST control) | 1.37 fold enrichment (6-mer frequency, TF over GST control) | 1.4 fold enrichment (6-mer frequency, TF over GST control) | 1.42 fold enrichment (6-mer frequency, TF over GST control) | 1.41 fold enrichment (6-mer frequency, TF over GST control) | 1.39 fold enrichment (6-mer frequency, TF over GST control) |
| GCCCTC | 1.26 fold enrichment (6-mer frequency, TF over GST control) | 1.09 fold enrichment (6-mer frequency, TF over GST control) | 1.24 fold enrichment (6-mer frequency, TF over GST control) | 1.08 fold enrichment (6-mer frequency, TF over GST control) | 1.22 fold enrichment (6-mer frequency, TF over GST control) | 1.1 fold enrichment (6-mer frequency, TF over GST control) | 1.17 fold enrichment (6-mer frequency, TF over GST control) | 1.05 fold enrichment (6-mer frequency, TF over GST control) |
| TGCCTA | 1.09 fold enrichment (6-mer frequency, TF over GST control) | 1.16 fold enrichment (6-mer frequency, TF over GST control) | 1.16 fold enrichment (6-mer frequency, TF over GST control) | 1.03 fold enrichment (6-mer frequency, TF over GST control) | 1.01 fold enrichment (6-mer frequency, TF over GST control) | 1 fold enrichment (6-mer frequency, TF over GST control) | 1.07 fold enrichment (6-mer frequency, TF over GST control) | 1.07 fold enrichment (6-mer frequency, TF over GST control) |
| CTGGCA | 1.28 fold enrichment (6-mer frequency, TF over GST control) | 1.27 fold enrichment (6-mer frequency, TF over GST control) | 1.25 fold enrichment (6-mer frequency, TF over GST control) | 1.13 fold enrichment (6-mer frequency, TF over GST control) | 1.4 fold enrichment (6-mer frequency, TF over GST control) | 1.19 fold enrichment (6-mer frequency, TF over GST control) | 1.2 fold enrichment (6-mer frequency, TF over GST control) | 1.28 fold enrichment (6-mer frequency, TF over GST control) |
| GCTTTT | 1.16 fold enrichment (6-mer frequency, TF over GST control) | 1.12 fold enrichment (6-mer frequency, TF over GST control) | 1.17 fold enrichment (6-mer frequency, TF over GST control) | 1.09 fold enrichment (6-mer frequency, TF over GST control) | 1.21 fold enrichment (6-mer frequency, TF over GST control) | 1.06 fold enrichment (6-mer frequency, TF over GST control) | 1.15 fold enrichment (6-mer frequency, TF over GST control) | 1.22 fold enrichment (6-mer frequency, TF over GST control) |
| TGATAT | 1.02 fold enrichment (6-mer frequency, TF over GST control) | 1.09 fold enrichment (6-mer frequency, TF over GST control) | 1.12 fold enrichment (6-mer frequency, TF over GST control) | 1.18 fold enrichment (6-mer frequency, TF over GST control) | 1.03 fold enrichment (6-mer frequency, TF over GST control) | 1.09 fold enrichment (6-mer frequency, TF over GST control) | 1.15 fold enrichment (6-mer frequency, TF over GST control) | 1.06 fold enrichment (6-mer frequency, TF over GST control) |
